From PubChem BioAssay
Shown are actives, neighbours in structure and some others; about 21% of the full set was active somewhere.
CHX counter: affects cycloheximide protein synthesis inhibition readout, counter-screen; cell reporter, cycloheximide protein synthesis inhibition counterscreen; max response, %; 300,000 tested, 12% active; AID 2314; in the data active means max response mostly above about 13%, no sharp cut-off; inactive means mostly below about 14%; further: read at 38.3 µM for the half of the compounds with a filed dose; 0% is about no effect
Pf growth 48h: P. falciparum growth inhibition at 48 hours (one generation); Potency, µM (highest dose often 28.7 µM), inactives show at the top dose activity change, negative = inhibition, usual class: inhibitors; AID 504832; P. falciparum luciferase growth in erythrocytes, 48 h; 310,000 tested, 5.9% active; further: potency means the concentration at half of the fitted maximal effect; on the % scale 0 is the no-effect control and ±100 the full control effect
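Growth was read as firefly luciferase luminescence after a 48 h, 37 C, 5% CO2 exposure of compounds to reporter-bearing P. falciparum cultures (0.1% parasitemia, 2% hematocrit final) in Albumax-supplemented RPMI 1640.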
HCMV antiviral: inhibitors of human cytomegalovirus | AID 1259415 | HFF cells, HCMV-luciferase reporter, 72 h; hits give low values | 410,000 tested, 4.5% active | activity change, negative = inhibition, % at 57.5 µM; in the data active means activity change below about -60%; inconclusive means no clear call, values can overlap the other calls; inactive means above about -39%; further: on the % scale 0 is the no-effect control and ±100 the full control effect
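Compounds were evaluated in HFFs infected with an HCMV luciferase reporter virus (MOI 1 PFU/cell). Luciferase in lysates collected 72 h post infection served as the replication measure.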
HCV inh: HCV inhibition. Huh7.5.1 HCVcc-Cre infection, luciferase reporter, 44 h. Potency, µM (titrated, usually from 41.8 µM), without a hit: at the top dose activity change, negative = inhibition, usual class: inhibitors. 340,000 tested, 3.4% active; further: potency means the concentration at half of the fitted maximal effect; on the % scale 0 is the no-effect control and ±100 the full control effect
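After 44 h co-culture of compound, cells and HCVcc-Cre (~0.5 moi), substrate is added for 15 min at room temperature and luciferase measured over 15 sec. Cells were seeded at 1,000/well and pre-cultured 4 h.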
Pf growth 96h: P. falciparum growth inhibition at 96 hours; P. falciparum luciferase reporter growth, 96 h; Potency, µM (series often up to 28.7 µM), without a hit: at the highest dose activity change, negative = inhibition, usual class: inhibitors; 320,000 tested, 6.9% active; further: potency means the concentration at half of the fitted maximal effect; on the % scale 0 is the no-effect control and ±100 the full control effect
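Compounds incubated with erythrocytes infected by luciferase-expressing P. falciparum (2% hematocrit, 0.05% parasitemia final) for 96 hours, 37 C in 5% CO2. Growth inhibition scored as decreased luciferase luminescence.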
Shiga toxin inh: blocks Shiga toxin action in Vero cells. Vero cells, Shiga toxin protein synthesis inhibition reporter. inhibition, % at 38.7 µM. 290,000 tested, 9.2% active. AID 2315; in the data active means inhibition mostly above about 28%, no sharp cut-off; inactive means mostly below about 43%; further: 0% is about no effect
* = called active by the depositor; ? = inconclusive; · = no result shown. Unless noted, the call rests on the fitted dose curve; in most records, active means well fitted inhibition curve with a large enough effect; inconclusive means small, poorly fitted or top-dose-only effect, or another doubt; inactive means no such curve, though single readings can be large or run the other way.

SMILES | CHX counter | Pf growth 48h | HCMV antiviral | HCV inh | Pf growth 96h | Shiga toxin inh
Cc1oc(S(=O)(=O)N(C)C)cc1C(=O)Nc1ccc(Cl)cc1 | -1.4 | 0.0% | -19.0 | ? | ? | 4.3
CCOc1ccc(-c2c(C(=O)N/N=C/c3ccc(Cl)cc3)nnn2-c2nonc2N)cc1 | -2.2 | 9.28µM* | -9.0 | 9.5% | ? | 0.7
CC(NS(=O)(=O)CCNC(=O)c1ccccc1)c1ccccc1 (centres undefined) | · | 5.7% | 6.5 | 0.0% | 31.9% | ·
COC(=O)c1ccc(COC(=O)c2ccc(CO)cc2)o1 | 2.7 | 1.0% | -6.8 | 14.7% | 7.7% | 7.9
COc1cc(OC)cc(-c2nnc(SCC(=O)c3ccc([N+](=O)[O-])cc3)o2)c1 | · | · | 25.9 | · | · | ·
CC(C)c1ccc(/C=C2\SC(N3CCCC3)=NC2=O)cc1 | -0.4 | ? | 21.1 | -22.2% | 3.7µM* | 6.8
CC(NC(=O)CCCc1nnc2n(C)c(=O)c3sccc3n12)c1ccccc1 (centres undefined) | 0.5 | 15.3% | 16.7 | 13.1% | 13.1µM* | -2.1
COc1ccc(C2=NO[C@@H]3C(=O)N(c4ccc5c(c4)OCCO5)C(=O)[C@H]23)cc1OC | 37.6* | 57.8% | ? | 5.4% | 19.1% | 47.9*
C/C(=N\NC(=O)CCc1ccc(S(=O)(=O)N2CCOCC2)cc1)c1ccc(Br)cc1 | -1.3 | -38.5% | -30.1 | -14.5% | ? | -0.6
COc1cc2nc(SCC(=O)c3ccc(Br)cc3)n3nc(C)nc3c2cc1OC | -3.5 | -3.1% | -11.1 | ? | -13.0% | -8.6
COc1ccccc1NS(=O)(=O)c1ccc2oc(SCc3ccc(C#N)cc3)nc2c1 | 0.7 | -23.7% | -84.1* | 11.2µM* | 9.28µM* | -9.3
COc1ccc(N2C(=O)N3[C@H](c4ccc(Cl)cc4)[C@@H]4C(=O)N(C5CCCCC5)C(=O)[C@@H]4[C@]3(Cc3ccc(Cl)cc3)C2=O)cc1 | 12.4* | -107.0% | -5.6 | 24.3% | 1.17µM* | 64.3*
O=C(Nc1ccc(CN2CCCCC2)cc1)c1ccc(Br)o1 | 30.8* | ? | 5.3 | ? | · | 79.4*
Cc1cc(NC(=O)CSc2nc(C3CC3)nc3sc4c(c23)CCC(C)C4)no1 (centres undefined) | · | · | · | -16.4% | · | ·
Cc1cccn2c(=O)c(/C=C(\C#N)C(N)=O)c(N3CCN(c4cccc(Cl)c4)CC3)nc12 | 5.7 | ? | -39.1 | -10.6% | 9.28µM* | -4.2
CC(NC(=S)Nc1ccc(OC(F)F)cc1OC(F)F)C(C)(C)C (centres undefined) | 1.1 | ? | -24.1 | ? | ? | -9.6
Cc1ccc2[nH]c3nc(SCCN4CCOCC4)nnc3c2c1 | 28.0* | 3.0% | 21.2 | -9.8% | 78.7% | 86.1*
COc1ccc(Cl)cc1CNCCCSc1ncccn1 | -1.4 | ? | 23.3 | 2.7% | ? | -3.3
O=C(Cc1ccc(F)cc1)N1CCC(CC2CC(c3cccc(Br)c3)=NO2)(C(=O)NCC2CCCCC2)CC1 (centres undefined) | -2.5 | ? | 2.6 | -16.0% | 1.17µM* | -2.2
O=C(CSc1ccccc1)N1CCN(S(=O)(=O)c2ccccc2)CC1 | -1.5 | ? | -31.4 | 8.0% | -10.3% | -4.3
CCN(CC)S(=O)(=O)c1ccc(N2CCOCC2)c(NC(=O)C2=COCCO2)c1 | -2.9 | 3.29µM* | 37.9 | ? | 2.08µM* | -29.7
CC(C)Oc1ccc(C(CC(=O)NCCCN(C)C)c2ccc(F)cc2)cc1 (centres undefined) | -1.9 | ? | ? | ? | 11.7µM* | 14.7
O=C(Nc1cccc(S(=O)(=O)N2CCCCC2)c1)c1ccc(OCC2CCCO2)cc1 (centres undefined) | 5.7 | ? | -66.2* | ? | ? | 44.6
COC(=O)CC(c1ccc(F)cc1)n1c(C)ccc1C (centres undefined) | 9.3 | ? | ? | 13.0% | 13.1µM* | -0.8
O=C1CC(c2cc(-c3ccccc3)no2)C1 | 38.9* | 98.6% | 53.0 | 20.6% | 246.7% | 41.9*
O=C(CCCOc1ccccc1)Nc1ccc2c(c1)OCCO2 | 47.6* | 99.6% | 32.2 | 10.8% | -3.6% | 65.3
NS(=O)(=O)c1ccc(NC(=O)/C=C/c2ccco2)cc1 | 13.0 | 11.3% | 13.8 | 6.5% | 33.3% | 22.0
CCOc1ccc(C(=O)Nc2cccc(-n3cnnn3)c2)cc1OCC | 7.2 | ? | 1.0 | ? | -20.5% | -13.7
CCN(CC(=O)Nc1c(F)cccc1F)C(=O)CNC(=O)c1ccc(Br)o1 | · | 13.6% | -19.8 | -4.1% | 65.5% | ·
